{
  "source": "the supplement of paper PMC8728848",
  "binders": {"B1": {"name": "CML1 (Coprinopsis cinerea) (protein)", "chain": "MAIFHTGSELFIITRGPGKLTLLTWGGLNNLRSVIGAIPTENTGVTKWAVSFSHNYTRFSFIWEGQGEACYQIGNGLTRSPVGRSWSSSSTIHWGSSTVITEDVTSVVPGAVNRDKVTTAYALPDNL"}},
  "assay_in_all_cases": "glycan array binding signal (z-score within array); higher = stronger binding",
  "conditions_in_all_cases": "glycan notation: IUPAC condensed, linker removed",
  "key": {"Fuc(a1-2)Gal(b1-3)GlcNAc": {"target": "Fuc(a1-2)Gal(b1-3)GlcNAc", "in_short": "(§1)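 Arrays were curated from the Consortium for Functional Glycomics database, 3228 in total, and kept only where the protein sequence was available. Binding is expressed as a within-array Z-score. This score was averaged across arrays of the same protein sequence at different concentrations or buffers and across linkers, and negative values can be read as non-binding.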"}, "[1]": {"target": "Fuc(a1-2)Gal(b1-3)GlcNAc(b1-2)Man(a1-3)[Fuc(a1-2)Gal(b1-3)GlcNAc(b1-2)Man(a1-6)]Man(b1-4)GlcNAc(b1-4)[Fuc(a1-6)]GlcNAc", "in_short": "as §1"}, "[2]": {"target": "Fuc(a1-2)Gal(b1-3)GlcNAc(b1-3)Gal(b1-4)Glc", "in_short": "as §1"}, "[3]": {"target": "Fuc(a1-2)Gal(b1-3)GlcNAc(b1-3)GalNAc", "in_short": "as §1"}, "[4]": {"target": "Fuc(a1-2)Gal(b1-3)GlcNAc6S", "in_short": "as §1"}, "Fuc(a1-2)Gal(b1-4)Glc": {"target": "Fuc(a1-2)Gal(b1-4)Glc", "in_short": "as §1"}, "Fuc(a1-2)Gal(b1-4)Glc6S": {"target": "Fuc(a1-2)Gal(b1-4)Glc6S", "in_short": "as §1"}, "[5]": {"target": "Fuc(a1-2)Gal(b1-4)GlcNAc(b1-3)Gal(b1-4)GlcNAc", "in_short": "as §1"}, "[6]": {"target": "Fuc(a1-2)Gal3S(b1-4)GlcNAc", "in_short": "as §1"}, "[7]": {"target": "Fuc(a1-2)Gal6S(b1-3)GlcNAc6S", "in_short": "as §1"}, "[8]": {"target": "Fuc(a1-2)[Gal(a1-3)]Gal(b1-3)GlcNAc", "in_short": "as §1"}, "[9]": {"target": "Fuc(a1-2)[Gal(a1-3)]Gal(b1-3)GlcNAc(b1-2)Man(a1-3)[Fuc(a1-2)[Gal(a1-3)]Gal(b1-3)GlcNAc(b1-2)Man(a1-6)]Man(b1-4)GlcNAc(b1-4)[Fuc(a1-6)]GlcNAc", "in_short": "as §1"}, "[10]": {"target": "Fuc(a1-2)[Gal(a1-3)]Gal(b1-4)GlcNAc(b1-2)Man", "in_short": "as §1"}, "[11]": {"target": "Fuc(a1-2)[Gal(a1-3)]Gal(b1-4)GlcNAc(b1-2)Man(a1-3)[Fuc(a1-2)[Gal(a1-3)]Gal(b1-4)GlcNAc(b1-2)Man(a1-6)]Man(b1-4)GlcNAc(b1-4)GlcNAc", "in_short": "as §1"}, "[12]": {"target": "Fuc(a1-2)[Gal(a1-4)]Gal(b1-4)GlcNAc", "in_short": "as §1"}, "[13]": {"target": "Fuc(a1-2)[GalNAc(a1-3)]Gal(b1-4)GlcNAc(b1-2)Man", "in_short": "as §1"}, "[14]": {"target": "Fuc(a1-2)[GalNAc(b1-3)]Gal", "in_short": "as §1"}, "[15]": {"target": "Gal(a1-3)Gal(b1-4)[Fuc(a1-3)]GlcNAc", "in_short": "as §1"}, "Gal(a1-4)Gal(b1-4)Glc": {"target": "Gal(a1-4)Gal(b1-4)Glc", "in_short": "as §1"}, "Gal(b1-3)Gal(b1-4)GlcNAc": {"target": "Gal(b1-3)Gal(b1-4)GlcNAc", "in_short": "as §1"}, "[16]": {"target": "Gal(b1-3)GlcNAc(b1-3)Gal(b1-4)GlcNAc", "in_short": "as §1"}, "[17]": {"target": "Gal(b1-3)[Neu5Ac(a2-6)]GalNAc", "in_short": "as §1"}, "[18]": {"target": "Gal(b1-4)GlcNAc(b1-2)Man(a1-3)[Gal(b1-4)GlcNAc(b1-2)Man(a1-6)][Gal(b1-4)GlcNAc(b1-4)]Man(b1-4)GlcNAc(b1-4)[Fuc(a1-6)]GlcNAc", "in_short": "as §1"}, "[19]": {"target": "Gal(b1-4)GlcNAc(b1-2)Man(a1-3)[GlcNAc(b1-2)Man(a1-6)]Man(b1-4)GlcNAc(b1-4)GlcNAc", "in_short": "as §1"}, "[20]": {"target": "Gal(b1-4)GlcNAc(b1-3)Gal(b1-3)GlcNAc", "in_short": "as §1"}, "[21]": {"target": "Gal(b1-4)GlcNAc(b1-3)Gal(b1-4)GlcNAc(b1-3)Gal(b1-4)GlcNAc(b1-3)Gal(b1-4)GlcNAc(b1-3)Gal(b1-4)GlcNAc(b1-3)Gal(b1-4)GlcNAc(b1-2)Man(a1-3)[Gal(b1-4)GlcNAc(b1-3)Gal(b1-4)GlcNAc(b1-3)Gal(b1-4)GlcNAc(b1-3)Gal(b1-4)GlcNAc(b1-3)Gal(b1-4)GlcNAc(b1-3)Gal(b1-4)GlcNAc(b1-2)Man(a1-6)]Man(b1-4)GlcNAc(b1-4)GlcNAc", "in_short": "as §1"}, "[22]": {"target": "Gal3S(b1-3)[Fuc(a1-4)]GlcNAc", "in_short": "as §1"}, "Gal6S(b1-3)GlcNAc6S": {"target": "Gal6S(b1-3)GlcNAc6S", "in_short": "as §1"}, "GalNAc(b1-3)GalNAc": {"target": "GalNAc(b1-3)GalNAc", "in_short": "as §1"}, "GlcNAc(b1-3)Gal(b1-4)Glc": {"target": "GlcNAc(b1-3)Gal(b1-4)Glc", "in_short": "as §1"}},
  "note": "This excerpt belongs to a sample that is enriched for the strongest signals.",
  "data": [
    {"binder": "B1", "values": [
      {"measurement": "glycan array binding signal (z-score)", "setting": "Fuc(a1-2)Gal(b1-3)GlcNAc", "value": 5.31},
      {"measurement": "glycan array binding signal (z-score)", "setting": "[1]", "value": 1.34},
      {"measurement": "glycan array binding signal (z-score)", "setting": "[2]", "value": 4.85},
      {"measurement": "glycan array binding signal (z-score)", "setting": "[3]", "value": 3.31},
      {"measurement": "glycan array binding signal (z-score)", "setting": "[4]", "value": 4.12},
      {"measurement": "glycan array binding signal (z-score)", "setting": "Fuc(a1-2)Gal(b1-4)Glc", "value": -0.039},
      {"measurement": "glycan array binding signal (z-score)", "setting": "Fuc(a1-2)Gal(b1-4)Glc6S", "value": 1.38},
      {"measurement": "glycan array binding signal (z-score)", "setting": "[5]", "value": -0.335},
      {"measurement": "glycan array binding signal (z-score)", "setting": "[6]", "value": -0.157},
      {"measurement": "glycan array binding signal (z-score)", "setting": "[7]", "value": 3.67},
      {"measurement": "glycan array binding signal (z-score)", "setting": "[8]", "value": 3.51},
      {"measurement": "glycan array binding signal (z-score)", "setting": "[9]", "value": 1.07},
      {"measurement": "glycan array binding signal (z-score)", "setting": "[10]", "value": -0.329},
      {"measurement": "glycan array binding signal (z-score)", "setting": "[11]", "value": -0.242},
      {"measurement": "glycan array binding signal (z-score)", "setting": "[12]", "value": -0.314},
      {"measurement": "glycan array binding signal (z-score)", "setting": "[13]", "value": -0.348},
      {"measurement": "glycan array binding signal (z-score)", "setting": "[14]", "value": -0.318},
      {"measurement": "glycan array binding signal (z-score)", "setting": "[15]", "value": -0.346},
      {"measurement": "glycan array binding signal (z-score)", "setting": "Gal(a1-4)Gal(b1-4)Glc", "value": -0.322},
      {"measurement": "glycan array binding signal (z-score)", "setting": "Gal(b1-3)Gal(b1-4)GlcNAc", "value": -0.329},
      {"measurement": "glycan array binding signal (z-score)", "setting": "[16]", "value": -0.339},
      {"measurement": "glycan array binding signal (z-score)", "setting": "[17]", "value": -0.338},
      {"measurement": "glycan array binding signal (z-score)", "setting": "[18]", "value": -0.348},
      {"measurement": "glycan array binding signal (z-score)", "setting": "[19]", "value": -0.342},
      {"measurement": "glycan array binding signal (z-score)", "setting": "[20]", "value": -0.326},
      {"measurement": "glycan array binding signal (z-score)", "setting": "[21]", "value": -0.303},
      {"measurement": "glycan array binding signal (z-score)", "setting": "[22]", "value": 3.48},
      {"measurement": "glycan array binding signal (z-score)", "setting": "Gal6S(b1-3)GlcNAc6S", "value": -0.336},
      {"measurement": "glycan array binding signal (z-score)", "setting": "GalNAc(b1-3)GalNAc", "value": -0.349},
      {"measurement": "glycan array binding signal (z-score)", "setting": "GlcNAc(b1-3)Gal(b1-4)Glc", "value": -0.323}
    ]}
  ]
}
